Unmarked numbers belong to inactive results. Records with an inconclusive call do not appear. Entries that show only a call come without a potency. The source made the active and inactive calls. Unless noted, calls come from the whole dose curve; as a rule, active = well fitted curve in the direction sought with a large enough effect in the repeat runs; inconclusive = weak or mixed curves; inactive = no such curve, though single readings can be large; an effect the other way counts as inactive or inconclusive.
Legend:
[1] = qHTS assay to identify small molecule agonists of the TGF-beta/Smad signaling pathway - cell viability counter screen (AID 1346829); note: top concentration of the series differs between compounds; nearly all actives have a fitted effect of over 45% in size
Outline: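 Here the cytotoxicity of library compounds is measured in SBE-bla HEK 293T cells treated for 5 hr, using CellTiter-Glo added to wells already read for the beta-lactamase reporter.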

[2] = qHTS assay to identify small molecule agonists of the TGF-beta/Smad signaling pathway (AID 1346859; active = well fitted activation curve with a large enough effect in the signal ratio in the repeat runs, not every such curve was filed as active; the % refers to the signal ratio; note: series mostly up to about 77 µM)
Outline: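 Fluorescence (ex 405 nm; em 460 and 530 nm) was read 2 h after LiveBLAzer FRET substrate at RT. The preceding compound treatment of overnight-plated SBE-bla HEK293T cells lasted 5 h at 37 C.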

[3] = target: Thyrotropin-releasing hormone receptor (Homo sapiens) (UniProt P34981); test: qHTS assay to identify small molecule antagonists of the thyrotropin-releasing hormone receptor (TRHR) signaling pathway (AID 1346877; active = well fitted inhibition curve with a large enough effect in the repeat runs, not every such curve was filed as active; note: series mostly up to about 51 µM)
Outline: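 TRHR-expressing HEK293 cells loaded with calcium dye for 2 h at 37 C; compounds pre-incubated 5 min at room temperature before TRH challenge at 1 nM final. Intracellular calcium fluorescence read kinetically for 3 min; 15 concentrations in triplicate.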

[4] = target: Thyrotropin-releasing hormone receptor (Homo sapiens) (UniProt P34981); test: qHTS assay to identify small molecule agonists of the thyrotropin-releasing hormone receptor (TRHR) signaling pathway (AID 1346891; calls by dose curve; note: series mostly up to about 58 µM)
Outline: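 Agonist-mode intracellular calcium readout: kinetic fluorescence over 3 min at 1 s intervals after compound addition to TRHR-HEK293 cells (18 h seeded, 2 h dye-loaded at 37 C). Fifteen concentrations, triplicates.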

[5] = Human pregnane X receptor (PXR) small molecule agonists, qHTS cell viability counter screen (AID 1346977); note: nearly all actives have a fitted effect of over 50% in size; note: potency is the fitted concentration of half-maximal effect
Outline: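 Same-well viability read: CellTiter-Fluor added after 23 hr compound exposure, fluorescence measured 1 hr later. Cells were PXR-Luc HepG2 seeded at 2,000/well in 5% charcoal-stripped FBS medium, rested 5 hr before dosing at 37 C.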

[6] = Caspase-3/7 induction in HepG2 cells by small molecules, qHTS assay (AID 1346978); note: nearly all actives have a fitted effect of over 15% in size
Outline: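 Wild-type HepG2 cells (2,000/well) were settled 5 h at 37 C, 5% CO2, then exposed to compounds in DMSO for 17 h. Caspase-3/7 activity was read by luminescence 30 min after adding Caspase-Glo 3/7 reagent at room temperature.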

[7] = Caspase-3/7 induction in CHO-K1 cells by small molecules, qHTS cell viability counter screen (AID 1346979); note: nearly all actives have a fitted effect of over 35% in size; note: potency is the fitted concentration of half-maximal effect
Outline: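 Cytotoxicity counter screen: CellTiter-Fluor added to compound-treated wild-type CHO-K1 cells at 16 h (37C, 5% CO2), fluorescence measured 1 h later; same wells as caspase-3/7 measurement.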

[8] = Caspase-3/7 induction in HepG2 cells by small molecules, qHTS cell viability counter screen (AID 1346981); note: nearly all actives have a fitted effect of over 30% in size; note: potency is the fitted concentration of half-maximal effect
Outline: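 Wild-type HepG2 cells, 2,000/well, settled 5 hr at 37 C, 5% CO2 before compound addition. Viability read by CellTiter-Fluor fluorescence, reagent added after 16 hr compound exposure, then 1 hr at 37C, in the same wells as the caspase read.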

[9] = target: Nuclear receptor subfamily 1 group I member 2 (Homo sapiens) (UniProt O75469); test: Human pregnane X receptor (PXR) small molecule agonists, qHTS assay (AID 1346982); note: nearly all actives have a fitted effect of over 35% in size; note: potency is the fitted concentration of half-maximal effect
Outline: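 PXR-Luc HepG2 reporter cells (CYP3A4-driven luciferase) in 5% charcoal-stripped FBS medium, plated 5 h before compound addition, then treated 24 h at 37C. Luciferase read by ONE-Glo luminescence after 30 min at room temperature.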

[10] = target: Cytochrome P450 2D6 (Homo sapiens) (UniProt P10635); test: Cytochrome P450 Family 2 Subfamily D Member 6 (CYP2D6) small molecule antagonists: luciferase reporter qHTS assay (AID 1671196); note: nearly all actives have a fitted effect of over 50% in size; note: potency is the fitted concentration of half-maximal effect
Outline: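 Cell-free P450-Glo system: CYP2D6 with proluciferin substrate was pre-incubated with compound for 10 min, then reacted with NADPH regeneration for 1 h at room temperature. Luciferin product was detected after 20 min, and data were reported as relative luminescence units.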

[11] = qHTS assay to identify small molecule antagonists of the progesterone receptor (PR) signaling pathway - cell viability counter screen (AID 1346798); note: nearly all actives have a fitted effect of over 50% in size; note: potency is the fitted concentration of half-maximal effect
Outline: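 Cytotoxicity read as CellTiter-Glo luminescence (30 min, room temperature) in the same wells as the beta-lactamase readout. HEK293T PR-UAS-bla cells in charcoal-stripped 2% FBS received compound and R5020, then 16 h at 37C, 5% CO2.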

[12] = qHTS assay to identify small molecule agonists of the progesterone receptor (PR) signaling pathway - cell viability counter screen (AID 1346799; calls by dose curve; note: nearly all actives have a fitted effect of over 45% in size; note: potency is the fitted concentration of half-maximal effect)
Outline: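 Cytotoxicity measured by CellTiter-Glo luminescence (30 min, RT) in the same wells as the PR beta-lactamase agonist read. Those HEK293T cells had 16 h compound treatment at 37 C in 2% charcoal-stripped FBS medium.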

[13] = qHTS assay to identify small molecule antagonists of the TGF-beta/Smad signaling pathway - cell viability counter screen (AID 1346824); note: nearly all actives have a fitted effect of over 50% in size
Outline: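 SBE-bla HEK 293T cells were plated overnight at 37 C, then given compounds in DMSO plus TGF-beta1 (added as 0.25 ng/mL solution) for 5 hr. After the bla read, CellTiter-Glo was added to the same wells and luminescence read after 30 min at room temperature.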

[14] = Caspase-3/7 induction in CHO-K1 cells by small molecules, qHTS assay (AID 1346980); note: nearly all actives have a fitted effect of over 15% in size
Outline: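 Wild-type cells were seeded at 1,500 per well and settled 5 hr at 37 C, 5% CO2, then exposed to DMSO-dissolved compounds for 17 hr. Caspase-Glo 3/7 reagent was added, and luminescence was read after 30min at room temperature.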

[15] = target: Cytochrome P450 2C19 (Homo sapiens) (UniProt P33261); test: Cytochrome P450 Family 2 Subfamily C Member 19 (CYP2C19) small molecule antagonists: luciferase reporter qHTS assay (AID 1671197); note: nearly all actives have a fitted effect of over 65% in size; note: potency is the fitted concentration of half-maximal effect
Outline: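 Light output is proportional to CYP2C19 activity: proluciferin substrate is converted to luciferin, then detected by a luciferin detection reagent that also stops the 1 h, 37C NADPH-driven reaction. Ketoconazole serves as positive control.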

[16] = target: Nuclear receptor subfamily 1 group I member 2 (Rattus norvegicus) (UniProt Q9R1A7); test: Rat pregnane X receptor (rPXR) activation by small molecules, qHTS assay (AID 1346983); details: rPXR luciferase reporter cells, One-Glo luminescence, 24 h; max activation: active compounds read high; note: nearly all actives have a fitted effect of over 20% in size; note: potency is the fitted concentration of half-maximal effect
Outline: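 Cell-based rPXR luciferase reporter assay, 2,000 cells per well, rested 5hr at 37 C before compound addition in DMSO, then 24 hr at 37 C. One-Glo reagent was added and luminescence read after 30 min at room temperature.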

[17] = target: Nuclear receptor subfamily 1 group I member 2 (Homo sapiens) (UniProt O75469); test: CYP3A4 induction through human pregnane X receptor (PXR) by small molecules, qHTS assay (AID 1346984); note: potency is the fitted concentration of half-maximal effect; nearly all actives have a fitted effect of over 40% in size
Outline: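 DPX-2 HepG2 cells carrying a PXR response element and CYP3A4-promoter luciferase construct, treated with compounds 24 hr at 37C. Then P450-Glo CYP3A4 Luciferin-IPA substrate (3uM final) for 3 hr at 37C, One-Glo added, luminescence read.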

Sequence of Cytochrome P450 2D6 (Homo sapiens) (P10635 whole entry, looked up): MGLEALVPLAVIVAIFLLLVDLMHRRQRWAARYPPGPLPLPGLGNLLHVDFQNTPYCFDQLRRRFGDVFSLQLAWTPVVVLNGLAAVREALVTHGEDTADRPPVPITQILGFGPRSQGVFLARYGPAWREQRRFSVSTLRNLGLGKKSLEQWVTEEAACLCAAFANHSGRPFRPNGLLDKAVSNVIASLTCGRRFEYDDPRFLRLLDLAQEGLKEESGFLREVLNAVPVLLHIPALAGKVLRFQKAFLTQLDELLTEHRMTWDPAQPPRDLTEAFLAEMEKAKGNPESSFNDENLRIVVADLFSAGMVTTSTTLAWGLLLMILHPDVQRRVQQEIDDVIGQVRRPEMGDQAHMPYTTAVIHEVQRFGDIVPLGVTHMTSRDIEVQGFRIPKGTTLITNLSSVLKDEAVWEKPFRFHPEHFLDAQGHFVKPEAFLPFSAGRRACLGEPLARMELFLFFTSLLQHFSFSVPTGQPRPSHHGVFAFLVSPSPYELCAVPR
Sequence of Cytochrome P450 2C19 (Homo sapiens) (P33261 whole entry, looked up): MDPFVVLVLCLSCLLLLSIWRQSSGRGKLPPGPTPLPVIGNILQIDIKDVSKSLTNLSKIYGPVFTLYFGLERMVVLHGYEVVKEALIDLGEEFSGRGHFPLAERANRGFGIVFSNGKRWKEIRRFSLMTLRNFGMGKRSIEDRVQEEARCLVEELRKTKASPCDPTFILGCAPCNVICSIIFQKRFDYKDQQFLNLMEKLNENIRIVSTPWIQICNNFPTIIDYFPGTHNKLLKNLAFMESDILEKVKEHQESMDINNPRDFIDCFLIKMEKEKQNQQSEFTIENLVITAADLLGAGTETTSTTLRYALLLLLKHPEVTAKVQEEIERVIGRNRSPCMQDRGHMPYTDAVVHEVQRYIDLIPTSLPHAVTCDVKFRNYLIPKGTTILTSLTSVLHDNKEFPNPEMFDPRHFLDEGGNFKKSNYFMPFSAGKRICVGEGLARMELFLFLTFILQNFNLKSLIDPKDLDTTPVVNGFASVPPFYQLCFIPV
Sequence of Nuclear receptor subfamily 1 group I member 2 (Homo sapiens) (O75469 whole entry, looked up): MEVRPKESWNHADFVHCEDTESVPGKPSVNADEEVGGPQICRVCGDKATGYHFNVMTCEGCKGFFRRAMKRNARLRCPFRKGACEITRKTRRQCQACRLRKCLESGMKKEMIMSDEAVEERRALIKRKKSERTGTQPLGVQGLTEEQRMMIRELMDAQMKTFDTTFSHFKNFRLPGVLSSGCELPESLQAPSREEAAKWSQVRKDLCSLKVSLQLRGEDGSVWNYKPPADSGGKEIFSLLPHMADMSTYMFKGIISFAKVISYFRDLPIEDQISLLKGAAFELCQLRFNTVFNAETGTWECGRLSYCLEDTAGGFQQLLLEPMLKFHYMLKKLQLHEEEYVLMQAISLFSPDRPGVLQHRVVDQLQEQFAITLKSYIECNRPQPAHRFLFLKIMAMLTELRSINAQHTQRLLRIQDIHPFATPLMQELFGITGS
Sequence of Thyrotropin-releasing hormone receptor (Homo sapiens) (P34981 whole entry, looked up): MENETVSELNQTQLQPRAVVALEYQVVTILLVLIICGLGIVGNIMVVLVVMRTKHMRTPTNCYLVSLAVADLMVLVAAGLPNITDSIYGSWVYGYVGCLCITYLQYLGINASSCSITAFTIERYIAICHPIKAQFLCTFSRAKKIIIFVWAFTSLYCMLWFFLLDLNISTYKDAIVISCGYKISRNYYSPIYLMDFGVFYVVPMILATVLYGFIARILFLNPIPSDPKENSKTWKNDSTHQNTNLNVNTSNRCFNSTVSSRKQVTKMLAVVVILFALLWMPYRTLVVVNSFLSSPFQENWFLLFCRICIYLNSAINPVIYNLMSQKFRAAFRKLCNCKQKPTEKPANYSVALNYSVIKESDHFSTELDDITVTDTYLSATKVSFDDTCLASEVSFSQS
Sequence of Nuclear receptor subfamily 1 group I member 2 (Rattus norvegicus) (Q9R1A7 whole entry, looked up): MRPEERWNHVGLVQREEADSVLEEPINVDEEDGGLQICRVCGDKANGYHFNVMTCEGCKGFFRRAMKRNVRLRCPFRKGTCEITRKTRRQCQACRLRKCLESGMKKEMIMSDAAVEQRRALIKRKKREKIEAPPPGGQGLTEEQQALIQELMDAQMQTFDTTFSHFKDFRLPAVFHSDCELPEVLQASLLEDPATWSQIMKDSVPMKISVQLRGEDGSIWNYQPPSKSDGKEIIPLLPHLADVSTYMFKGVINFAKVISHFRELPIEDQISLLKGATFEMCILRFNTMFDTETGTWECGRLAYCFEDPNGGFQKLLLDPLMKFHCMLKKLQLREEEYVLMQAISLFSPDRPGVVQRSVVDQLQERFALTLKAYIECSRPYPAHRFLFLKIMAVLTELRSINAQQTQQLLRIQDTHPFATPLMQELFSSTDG

| Structure (SMILES) | outcome [1] | Potency [2] | outcome [3] | Potency [4] | Potency [5] | Potency [6] | Potency [7] | Potency [8] | Potency [9] | Potency [10] | Potency [11] | Potency [12] | Potency [13] | Potency [14] | Potency [15] | Potency [16] | Potency [17] | max activation [16] |
| --- | --- | --- | --- | --- | --- | --- | --- | --- | --- | --- | --- | --- | --- | --- | --- | --- | --- | --- |
| C=CC(=O)OCCOCCOC(=O)C=C | inactive | inactive | inactive | inactive | 54.7 µM (active) | inactive | 15.4 µM (active) | 61.4 µM (active) | inactive | inactive |  |  |  |  |  |  |  |  |
| CC(C)Cc1ccc(C(C)C(=O)OCc2ccccn2)cc1 (centres undefined) | inactive | inactive | inactive | inactive |  | inactive | inactive | inactive |  |  | inactive | inactive | inactive | inactive | 7.76 µM (active) |  |  |  |
| O=C(Cl)c1cc(C(=O)Cl)cc(C(=O)Cl)c1 | inactive | inactive | inactive | inactive |  | inactive |  | inactive |  |  |  |  | inactive | inactive | inactive |  |  |  |
| COc1ccc(C(=O)c2ccc(OC)cc2O)c(O)c1 | inactive |  | inactive | inactive |  | inactive |  |  | 27.5 µM (active) |  | inactive |  | inactive | inactive | 0.802 µM (active) |  |  |  |
| C[C@H]1C[C@H]2[C@@H]3CCC4=CC(=O)C=C[C@]4(C)[C@@]3(Cl)[C@@H](O)C[C@]2(C)[C@@]1(O)C(=O)CO | inactive |  | inactive | inactive | inactive | inactive |  | inactive |  | 30.9 µM (active) | inactive |  | inactive | inactive |  | 5.62 µM (active) | 15.8 µM (active) |  |
| CN(C)CCCN1c2ccccc2Sc2ccccc21 | inactive | inactive | inactive | inactive | 23.7 µM (active) | inactive |  | inactive |  |  |  |  | inactive | inactive |  |  |  | -2.41% |
| Clc1ccc(Cn2c(CN3CCCC3)nc3ccccc32)cc1 | inactive | inactive | inactive | inactive |  | inactive |  | inactive |  | 1.74 µM (active) | 6.68 µM (active) | 7.5 µM (active) | inactive | inactive | 0.776 µM (active) |  |  |  |
| O=C(c1ccc(F)cc1)C1CCN(CCn2c(=S)[nH]c3ccccc3c2=O)CC1 | inactive |  | inactive | inactive | inactive | inactive |  | inactive | 10.6 µM (active) | 4.36 µM (active) |  | inactive | inactive | inactive |  |  |  | 1.09% |
| Nc1ccc([N+](=O)[O-])c(C(F)(F)F)c1 | inactive | inactive | inactive | inactive | inactive | inactive | 29.8 µM (active) |  | inactive | inactive | inactive |  | inactive | inactive |  |  |  |  |
| Nc1cccc([N+](=O)[O-])c1 | inactive | inactive | inactive | inactive | inactive | inactive | inactive | inactive | inactive | inactive | inactive | inactive | inactive | inactive | 69.5 µM (active) |  |  |  |
| Cc1c(N)cccc1[N+](=O)[O-] | inactive | inactive |  |  | inactive | inactive | inactive | inactive | inactive | inactive | inactive |  | inactive | inactive | inactive |  |  |  |
| CC(C)(C)OCC1CO1 (centres undefined) | inactive | inactive | inactive | inactive | inactive | inactive | inactive | inactive | inactive | inactive | inactive | inactive | inactive | inactive | inactive |  |  |  |
| CCCCc1nc2cccnc2n1Cc1ccc(-c2ccccc2-c2nnn[nH]2)cc1 | inactive |  | inactive | inactive | inactive | inactive | 48.6 µM (active) |  | 61.1 µM (active) | inactive | inactive | inactive | inactive | inactive | inactive |  |  |  |
| O=C(O)c1nc(Cl)c(Cl)c(Cl)c1Cl | inactive |  | inactive | inactive |  | inactive | inactive | inactive | inactive | 28.3 µM (active) | inactive |  | inactive | inactive |  |  |  |  |

— PubChem BioAssay (Tox21)
